Data from PubChem BioAssay (NCI).
About 83,000 compounds went through this panel and 20% of them were active in at least one assay; those are over-represented in the sample as a whole.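 96-well plates, one dose, 48 hours. Percent growth reported; active if below 10.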 Unmarked numbers belong to inactive results. The source made the active and inactive calls.

How the values were obtained:
Assay in all cases: NCI-60 one-dose screen, 48 h (100 = growth as untreated, 0 = no growth, -100 = all killed)
[1] = system: HCT-15 colon; conditions: 10 µM unless noted
[2] = system: HT29 colon; conditions: 10 µM unless noted
[3] = system: SNB-75 CNS; conditions: 10 µM unless noted
[4] = system: SNB-19 CNS; conditions: 10 µM unless noted
[5] = system: U251 CNS; conditions: 10 µM unless noted
[6] = system: PC-3 prostate; conditions: 10 µM unless noted
[7] = system: SK-MEL-5 melanoma; conditions: 10 µM unless noted
[8] = system: UACC-62 melanoma; conditions: 10 µM unless noted
[9] = system: LOX IMVI melanoma; conditions: 10 µM
[10] = system: SK-MEL-28 melanoma; conditions: 10 µM unless noted

Row | Structure (SMILES) | growth [1] | growth [2] | growth [3] | growth [4] [%] | growth [5] | growth [6] | growth [7] | growth [8] | growth [9] | growth [10] [%]
1 | Cc1nc([N+](=O)[O-])c(Sc2nncc(-c3ccccc3)n2)n1C | 68% | 84.5% | 76.6% | 116 | 79.4% | 98.1% | 96% | 82.2% | 82.2% | 89.1
2 | CCCCC(CCc1ccc([N+](=O)[O-])cc1)(C(C)=O)C(=O)OCC (stereo not given) | 94.7% | 94.2% | 85.1% | 108 | 95.3% | 81.2% | 93.2% | 97.5% | 95.8% | 100
3 | COC(=O)[C@]1(C)CCC[C@]2(C)c3ccc(C(C)C)cc3C(=O)[C@@H](Br)[C@@H]12 | 69.6% | 76.2% | 80.4% | 98.3 | 91.1% | 86.8% | 90.4% | 90.6% | 79.7% | 100
4 | CCN(CC)CCNc1ccc([N+](=O)[O-])c2sc3ccccc3c(=O)c12 | 23% | 9.13% (active) | 34.8% | 34.8 | 22.8% | 27.3% | 21.1% | 35.7% | 19.4% | 35.4
5 | NC(=S)N/N=C\c1nccc2c(C(F)(F)F)cccc12 | 28.6% | 18.5% | 11.6% | 30.6 | 5.79% (active) | 18.6% | -41.5% (active) | -3.16% (active) | 4.01% (active) | 26.6
6 | OC(Cc1cc(CC(O)(C(F)(F)F)C(F)(F)F)nc(CC(O)(C(F)(F)F)C(F)(F)F)c1)(C(F)(F)F)C(F)(F)F | 9.46% (active) | -12.1% (active) | -8.76% (active) | 16 | -60.2% (active) | 4.38% (active) | -83.3% (active) | -10.6% (active) | 0.881% (active) | 26.5
7 | CC(C)(C)c1ccc(O)c(Br)c1 | 104% | 103% | 77% | 95.9 | 106% | 101% | 96.4% | 98.2% | 98.3% | 102
